According to publication PMC8384837, “Expanding the binding specificity for RNA recognition by a PUF domain”:

Each sequence was assayed against PUM1 PUF domain R5-RRD (Homo sapiens, UniProt Q14671 828-1176, C1007R;Q1011D) (assay: yeast three-hybrid, YBZ-1, SC-Leu-His + 0.5 mM 3-AT, 4 days). Conditions: tags: N-Gal4 AD-HA kept; label: inside an RPR1-promoter hybrid RNA with tandem MS2 sites; ssRNA.
Outline: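 Matching RNA elements and Pumilio-1 PUF domain libraries, randomized at the three base-contacting residues of every repeat, were co-expressed from a centromeric plasmid in strain YBZ-1 (LexA–MS2 coat fusion, HIS3 reporter). The repeat regions were PCR-amplified and Illumina-sequenced from cells grown four days on SC-Leu (input) or SC-Leu-His + 0.5 mM 3-AT (selection). The interaction score is the log change in variant frequency from input to selection. It is computed in log2, with a pseudocount of 1 for absent variants.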

Row | Sequence | binding signal
1 | GGCUAGAACUAGUGGAUCCCCCGGCGCCCGGCGGCUCGAGCCCGGGUAAGUGUAAAUAGUCUGCAUGCCGCCGGGCGCCAUGCCUGCAGGUCGACUCUAGAAAACAUG | 2.72 log2 enrichment (interaction score)
2 | GGCUAGAACUAGUGGAUCCCCCGGCGCCCGGCGGCUCGAGCCCGGGUAAGUGUCAAUAGUCUGCAUGCCGCCGGGCGCCAUGCCUGCAGGUCGACUCUAGAAAACAUG | 5.76 log2 enrichment (interaction score)
3 | GGCUAGAACUAGUGGAUCCCCCGGCGCCCGGCGGCUCGAGCCCGGGUAAGUGUUAAUAGUCUGCAUGCCGCCGGGCGCCAUGCCUGCAGGUCGACUCUAGAAAACAUG | 5.74 log2 enrichment (interaction score)
